Screen size: about 53,000 sequences; about 3,700 (7%) were called active. Shown is part of a subset that was picked to be rich in actives. Values without a mark were called inactive.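 Rule for the calls: active = gene knockdowns whose robust z-score for IL-1 alpha signal is at least 2 or at most -2, so actives lie on both sides; inactive = the rest.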

This assay can be described thus: Components of the Cytosolic LPS Sensing Pathway: Gene Identification via Genome-wide siRNA Screen.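 Note: robust z of the log signal after scaling to non-targeting control siRNA wells of the plate.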 The settings on record: RAW264.7 macrophages, IL-1a HTRF, actives lie on both sides, screened at 100 nM (by protocol), cells primed 5 h with Pam3CSK4 first. Put shortly:
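IL-1a HTRF of supernatants after 24 hour LipidA transfection of Pam3CSK4-primed (5 hours) RAW264.7 cells, 48h post-siRNA transfection (100 nM). Scores: percent of plate negative-control median, then log-based robust z-score.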
Take GCCUGUGUAUUACUUUUUUTT against Sned1: the z-score is -0.786.
The result for GGACAGCAAGAUGAAGAUGTT against Il17ra reads -1.32.
The result for GGGCGACACAAGGUUUUUGTT against Kif3a reads 2.61 (active); that for CGUGUGUGUUAUGAAUCAATT against Tmem161a, 0.984; that for CCACAUGAGUGGACCUACGTT against Arid3c, -1.33.
The result for CCCACCUUCCAAAAGGAUCTT against 5031434C07Rik reads -0.882; that for GGAGAAGCAUGGCUAUAACTT against Rcor2, -0.393; that for GGUGCUGAUUGACCUAACATT against Wdtc1, -2.24 (active).
In the case of GGACUGAGGAGAGCAAUAUTT against Cts6, the z-score is -1.29.
The result for GCAGAAGUAUUACUGGAUGTT against Olfr572 reads 0.841; that for GGAAAUAGUUGGUUUUGAATT against Slfn1, -1.95.
The result for GCAACUGCCUAGGCUUGAUTT against Slc30a7 reads 4.79 (active); that for GGCCACUUGAGAACAUUCGTT against Nop10, 0.331; that for GGGCCCAGAUUUCAAUGGGTT against Car14, 0.379.
The result for GGAUGAGAGAAAGUUACCCTT against Tspo2 reads -2.78 (active); that for GGAAGUCCAACUUCUUCCATT against Ebf4, -0.153; that for CGUGCAGUGUGCUUCACAATT against Smarcad1, -1.89.
Regarding GCUGUAUCAGUCUUUCUAUTT against Cyp27b1, the z-score is 0.442.
The result for GGAGCUGUCAUUUAAGAAATT against Sorbs2 reads 2.42 (active); that for GCAUUGGACUCAUAAUUUUTT against Aadat, 0.0399.
In the case of UCUGCUCAACAUCGUCAAUTT against Sstr3, the z-score was 0.719.
The result for GCGCAACUAAAACAGAUUGTT against Eif2ak1 reads 2.2 (active).
The result for GGACGUGAAUGUGUUUGACTT against Cyp26b1 reads 0.795.
The result for GGAGAUACUGAAAGAGGCCTT against C1qtnf12 reads -1.25; that for GCUAACCAGUCAGUUGAUCTT against Mocs1, -0.086; that for GGUGAUCUUAGAUUUGAUUTT against Qsox2, -0.401.
As to “GGUCCCAUUCAGUGUGUGUTT against Cdk10”, the z-score was 2.98 (active).
The result for UGGCCUGAUCAUGAACAGUTT against S100a7a reads 1.21; that for GGCUUUUGAUGAGGUAAAATT against Plekho2, -1.12; that for GCAGUACUAAGGAAGAUAUTT against Nudcd1, -0.842.
With GGAGUUGCCAUGCUCAACATT against Olfr808, the z-score was 0.193.
The result for GGAAACAACAACUGUCACATT against Defb40 reads -2.13 (active); that for GGAAGAUGAACAUCAAACATT against Dglucy, 0.855; that for GGUAGAGCUAAGUAAAGAGTT against Pwp1, -0.977.
The result for GGACAAUGAAGAUUUGGAATT against Ush2a reads -0.669; that for CGUGGUCAGCGAGAGAGAATT against Sohlh1, 1.19; that for CGUAGCUGUAAUUCUUCAGTT against Pcdhgb2, 2.02 (active).
The result for GGUCAAAUGCACCCGAUUATT against Hoxc10 reads 2.44 (active).
For the sequence CGAAAUUGUGAUGAUGAACTT against Mast1, the z-score was -0.799.
On to GGACUUCUACACCUCGAAATT against Amz2, for which the z-score is -1.05.
Regarding GCCCAUUGUUACCUUGUACTT against Klb, the z-score was -2.06 (active).
The result for GGUGGAAAGUGCAUAGACATT against Notch3 reads 0.789; that for GGGAGAUUGCAUUUGGAGCTT against Olfr678, 0.317.
Take GCUCCUAGUGUUUUUGUGGTT against Rplp0: the z-score is -2.91 (active).
The result for GGGCUGGUCAUUUACUAAGTT against Cdh22 reads 1.32; that for GGAUUCAAACUGGUUUUCATT against Ptcd3, 1.8.
The result for GCCCACACUUGCUAAUGAATT against Ppp1r26 reads 0.468; that for GGGAAAUGGAAAGCAUUCUTT against Olfr374, 1.41; that for GGACCUUGGCCUUACACAATT against Astn2, 2.29 (active).
The result for GGAAUGUGAGCUUAUCAUATT against Tlr1 reads -0.965.
As to GGUAACUGUUACACAAAUCTT against Tmem161b, the z-score was -0.291.
Take GGAAGCUUCAGGAGUAUAUTT against Sdc2: the z-score was -0.326.
The result for CCGAAUCUCUCACGUGCCATT against Rtn4r reads -0.474.
Regarding CCUAUGUGUACUUCAUCCUTT against Elovl1, the z-score was 2.93 (active).
Regarding GGUGUCACCAUUUCAGUGGTT against Lbp, the z-score is 0.703.
The result for GGACUUGAACUGAAAAGUUTT against D830013H23Rik reads 1.01; that for GGACAUUUUAAUGUGCUCATT against Erlin2, 0.0602.
The result for CCUACGUGAUAUCCUUUUATT against Vrk1 reads 0.0128; that for CGGAUUCGGGAAUUCUAUCTT against Pcgf1, 0.143.
The result for GUACACCAGUGGAAGCACATT against Sprr2b reads -1.91.
For GGCUUUCAAGCUAACUGAUTT against Sf3b2, the z-score was -2.39 (active).
The result for GGUUGUUAGAGAUUUGACCTT against Kctd12 reads -0.208.
The result for GGAAGUCCAUCAGCUUUAUTT against Wdr78 reads 2.29 (active); that for GGUUCAAAGUUCUAGCUAATT against Adss, -0.25; that for GGAAGUUUGUUUGCUGUUATT against Slx4ip, 1.08.
The result for GGUCCUUAGGUGACCUCCUTT against Lrrc20 reads -0.249.
GGUCAACGUAAAUUGUUCATT against Plppr5: the z-score is 2.94 (active).
The result for GCCAUUUGAAACUCUCCUGTT against Gstp3 reads -1.71.
The result for GCUAAGUUUCACCCAAAGGTT against Dennd2c reads 1.42; that for GGUGAUGCGCCUGAAGGAUTT against Ntng2, -0.668; that for GGGAAAAUGCGAUUCAUGATT against P2ry14, -0.774.
The result for CCGCUAGACAAAUUUUGCCTT against Slc6a2 reads 1.45.
As for GGAGCUAAACUCCUUGAAGTT against Slc22a4, the z-score is 2.07 (active).
The result for GGAUGCACUGAGGAACUCATT against Atg101 reads -0.573; that for GCCACGCAAUAAAGCAUCUTT against Sars, -0.284.
The result for GGAAAGUCUACAUGUAUUATT against Enpp6 reads -0.886; that for CCGAGAACAGUUGAAGAAGTT against Srbd1, 0.174.
The result for GCAGUAACUCCGGUAGUAGTT against Daxx reads 5.84 (active).
CGCAUUUUCUCUCGAGCUUTT against Slc25a30: the z-score is -0.34.
For the sequence GCACUCUGUUCAGCUAAAATT against Tafa3, the z-score is 2.16 (active).
The result for GGAGUUUGUUAAUUUCGCATT against Rundc3a reads 0.612.
The result for CCUACUAACAACAAGAGCATT against Pcdhga5 reads 0.021.
As for GGAAGACAGGGACAAUACCTT against Car15, the z-score was -2.36 (active).
The result for CCUUGUAGCUCUUUAUAAATT against Strn reads 2.24 (active); that for GCAGAGAGUUUUUAUCUGCTT against Vmp1, 0.0579.
The result for GGUGAAGUCUUACCUAUACTT against Aacs reads -0.598; that for GCCUAUGAUAAGUCUGUGUTT against Ifitm10, -2.25 (active); that for “GGUAAUGGAAAUGAACAAATT against Zfp353-ps”, 0.381.
The result for GGACCAGUUAAAGUCACCATT against Atp4b reads -1.81.
CGAAGAUUAAUUUUGCUCATT against Lrrtm2: the z-score was 0.316.
The result for GGAUUUGGGUUUUCUAUAATT against Cfb reads -0.0373; that for GCUUCAGUAUUUAUUUGCUTT against Usp28, 2.27 (active).
Consider GGUGACUAACGAGAUCAUUTT against Slc19a1, for which the z-score was 0.913.
The result for CCAUCAAUUGGAAAUCUUUTT against Tnn reads -1.01; that for CGUACUGGUACGGAAGCGUTT against Adck1, 0.279.
Consider GGGUGCAUAUGUUUGAAGCTT against Copb2, for which the z-score is -2.5 (active).
GGAGUUAUUAACUGAAGAGTT against Cyp2c55: the z-score was 0.0702.
As to GCGACAACUGUGAUAUACCTT against Liph, the z-score was -0.485.
The result for GGAACAAAGACUUCAAAGATT against Olfr323 reads -0.249; that for GGCGAUUUACAAGCUGAAGTT against Guca1b, 0.566; that for GCUUUACUCCCUAAAUUCATT against Dmrt3, 0.755.
As for GGCAUUCUGAAAACAACUCTT against Hvcn1, the z-score is 2.02 (active).
Regarding GCACCUUCCAUCGGAAUGCTT against Tyw5, the z-score was -0.269.
The result for CCAUGUAAGAUGUUAAGUATT against Abcb1a reads -0.265.
The result for GAGAUGGAAAGUGGUUUCUTT against Olfr1226 reads 0.543; that for GCCUACGUGAAAUCUCACATT against Mycl, 0.147; that for GGAUGAGGGAACGUACAUUTT against Il18r1, 5.74 (active).
The result for GGAAACAAGGAUAUUCUUUTT against Fanca reads 0.859; that for CGCUCACUGGUUUUUAAUUTT against Itpripl2, 0.694.

Source of the values: PubChem BioAssay AID1508600 (Functional Genomics Laboratory (NCATS/FGL), 2020).
